Measurements published in PubChem BioAssay AID2685 (National Center for Advancing Translational Sciences (NCATS), 2010).
In all, about 320,000 compounds went through this assay and about 2,100 (0.66%) were called active. Roughly 53% stayed inconclusive and do not appear here. The sample holds actives, similar compounds and a random draw of the others, so the mix is not that of the screen. Calls follow the shape of the dose curve; as a rule, active = well fitted inhibition curve with a large enough effect in the signal ratio, with a control signal flat (not every such curve was filed as active); inconclusive = small, poorly fitted or top-dose-only effect, or effect the other way, or a change in a side signal; inactive = flat fitted curve, though single readings scatter; the % refers to the signal ratio.

test: qHTS Assay for Lipid Storage Modulators in Drosophila S3 Cells; settings: BODIPY lipid droplet fluorescence, 18-24 h, cells fed with added oleic acid; cell number change: measured here: cell count max response; series mostly up to 46.1 µM; lipid storage change, negative = inhibition: at the top concentration;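 as to cell number change: cells counted by Cell Tracker Red CMTPX staining in the red channel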; as to lipid storage change, negative = inhibition: % is scaled to controls: 0 for no effect and ±100 for the full control effect
Method in brief: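 Drosophila S3 cells got compounds at several concentrations plus oleic acid (400 uM solution). Laser-scanning cytometry with 488 nm excitation read lipid droplets at 500-530 nm and cells at 575-640 nm. Percent activity was relative to 20 uM Triacsin C.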
Potency is read from the fitted curve at half-maximal effect.

**Q.** Which results are given for NC(=O)Cn1cc(/C=N\NS(=O)(=O)c2cccc([N+](=O)[O-])c2)c2ccccc21?
**A.** lipid storage change, negative = inhibition: 2.72% (inactive); cell number change: 1.79%

**Q.** Which Potency does the source give for COCCOC(=O)c1c(NC(=O)COC(=O)Cc2cccc(OC)c2)sc(C(N)=O)c1C here?
**A.** 6.51 µM (active)

**Q.** For CCCOc1ccc(C2NC(=O)CCC2[N+](=O)[O-])cc1 (configuration not stated), which “outcome” value is on record?
**A.** inactive

**Q.** And the cell number change?
**A.** -7.92%

**Q.** For Cc1cc2oc(C(=O)N3CCN(CCc4ccccn4)CC3)c(C)c2cc1C, which “outcome” value is on record?
**A.** inactive

**Q.** What does the source list for CCOC(=O)c1c(C)[nH]c(C(=O)CN2C(=O)NC3(CCCC3)C2=O)c1C?
**A.** outcome: inactive; cell number change: -4.44%

**Q.** What does the source list for CCS(=O)(=O)Nc1ccc(C2=NN(S(=O)(=O)c3ccc(F)cc3)C(c3ccco3)C2)cc1 (configuration not stated)?
**A.** lipid storage change, negative = inhibition: -3.66% (inactive); cell number change: 4.44%

**Q.** For O=C(Nc1ccc(C(=O)N2CCOCC2)cc1)c1cnn2c(C(F)F)cc(-c3ccccc3)nc12, which “lipid storage change, negative = inhibition” value is on record?
**A.** 12.7% (inactive)

**Q.** And the cell number change?
**A.** 19.9%

**Q.** Which “lipid storage change, negative = inhibition” value does the source give for COc1ccc2c(c1)C(C)=CC(C)(C)N2C(=O)C(C)N1C(=O)c2ccccc2C1=O (configuration not stated) here?
**A.** 5.97% (inactive)

**Q.** And the cell number change?
**A.** 1.95%

**Q.** Which “outcome” value does the source give for CN(C)S(=O)(=O)c1cccc(C(=O)NCCOC(=O)c2cc(F)c(F)cc2Cl)c1 here?
**A.** inactive

**Q.** And the cell number change?
**A.** 5.13%

**Q.** Which “outcome” value does the source give for COCCN(C(=O)COC(=O)/C(=C/c1ccccc1)NC(C)=O)c1c(N)n(Cc2ccccc2)c(=O)[nH]c1=O here?
**A.** inactive

**Q.** What about the cell number change of the same molecule?
**A.** -11.6%

**Q.** With Cc1ccc(C(C)(C)C)cc1S(=O)(=O)N1CCC(C(=O)N2CCN(c3ccc(O)cc3)CC2)CC1 as the molecule, how does the Potency read?
**A.** 3.66 µM (active)

**Q.** What about the cell number change of the same molecule?
**A.** -13.6%

**Q.** Which Potency does the source give for C/C(=C\C=C(C#N)C#N)c1cc(C#N)c(N)o1 here?
**A.** 16.4 µM (active)

**Q.** What about the cell number change of the same molecule?
**A.** -22.3%

**Q.** Which results are given for COCCNC(=O)C1CCN(S(=O)(=O)c2ccccc2)CC1?
**A.** lipid storage change, negative = inhibition: -7.72% (inactive); cell number change: -5.9%

**Q.** For COc1ccc(Br)cc1CSC(=N)N, which “lipid storage change, negative = inhibition” value is on record?
**A.** 1.61% (inactive)

**Q.** What about the cell number change of the same molecule?
**A.** 1.43%

**Q.** Which results are given for CCN(CC)C(c1ccc(F)cc1)c1nnnn1C1CCCCC1 (configuration not stated)?
**A.** lipid storage change, negative = inhibition: 10.6% (inactive); cell number change: -7.83%

**Q.** For Cc1cc(C(=O)N2CCc3c([nH]c4ccccc34)C2c2cccc(Cl)c2)nn1C (configuration not stated), which “lipid storage change, negative = inhibition” value is on record?
**A.** -2.18% (inactive)

**Q.** And the cell number change?
**A.** -10.9%

**Q.** For CCN1C(=O)[C@H]2[C@@H](c3ccc(SC4CCCCC4)cc3)N[C@@](CC(C)C)(C(=O)OC)[C@H]2C1=O, which Potency is on record?
**A.** 8.2 µM (active)

**Q.** Which cell number change does the source give for CCc1nc2oc3ccccc3c(=O)c2c(=O)n1CCOC here?
**A.** 14.4%

**Q.** And the lipid storage change, negative = inhibition?
**A.** -1.96% [at 9.22 µM] (inactive)

**Q.** For Cc1ccc(S(=O)(=O)N2CCN(S(=O)(=O)c3ccc(C)cc3)C3OCCOC32)cc1 (configuration not stated), which “lipid storage change, negative = inhibition” value is on record?
**A.** 10.1% (inactive)

**Q.** What about the cell number change of the same molecule?
**A.** -0.0898%

**Q.** For CNC(=O)Nc1cccc(C(F)(F)F)c1, which “lipid storage change, negative = inhibition” value is on record?
**A.** 10.6% (inactive)

**Q.** And the cell number change?
**A.** 3.39%

**Q.** Which “lipid storage change, negative = inhibition” value does the source give for CC(=O)N1C(=O)CC(C)N(C(C)=O)c2ccc([N+](=O)[O-])cc21 (configuration not stated) here?
**A.** 2.55% (inactive)

**Q.** And the cell number change?
**A.** 1.88%

**Q.** Which results are given for Cc1ncsc1C(=O)Nc1cccc(C(F)(F)F)c1?
**A.** lipid storage change, negative = inhibition: 8.39% (inactive); cell number change: 22.3%

**Q.** Which results are given for CS(=O)(=O)c1cccc(C(=O)Nc2ccc(-c3nc4ccccc4[nH]3)cc2)c1?
**A.** outcome: inactive; cell number change: 86.3%

**Q.** Which results are given for COc1ccccc1NC(=O)c1ccc2snnc2c1?
**A.** lipid storage change, negative = inhibition: 2.87% (inactive); cell number change: 5.09%

**Q.** What does the source list for CN(C)c1nc(NCc2ccccc2)nc(N/N=C/c2ccc(Br)cc2)n1?
**A.** lipid storage change, negative = inhibition: -0.957% (inactive); cell number change: -3.42%

**Q.** With Nc1cnc(Br)cc1Br as the molecule, how does the “lipid storage change, negative = inhibition” value read?
**A.** 0.0052% (inactive)

**Q.** What about the cell number change of the same molecule?
**A.** -3.4%

**Q.** Which “lipid storage change, negative = inhibition” value does the source give for CCOc1ccc(NC(N)=O)cc1 here?
**A.** 11.6% (inactive)

**Q.** And the cell number change?
**A.** 1.62%

**Q.** Which results are given for O=C1NCCN1C(=O)c1cccc(Cl)c1?
**A.** lipid storage change, negative = inhibition: -0.38% (inactive); cell number change: 4.49%

**Q.** Which “lipid storage change, negative = inhibition” value does the source give for CCOC(=O)C(NC(=O)c1ccc(F)cc1)(Nc1nnc(C)s1)C(F)(F)F (configuration not stated) here?
**A.** -21.6% (inactive)

**Q.** And the cell number change?
**A.** 2.37%

**Q.** Which “lipid storage change, negative = inhibition” value does the source give for CN1CCN(c2ncnc3sc(-c4ccccc4)cc23)CC1 here?
**A.** 15% (inactive)

**Q.** And the cell number change?
**A.** 24.2%

**Q.** Which results are given for CN(c1ccccc1)S(=O)(=O)c1cccc(NC(=O)c2ccncc2)c1?
**A.** lipid storage change, negative = inhibition: -23.7% (inactive); cell number change: 0.47%

**Q.** With O=C(Nc1ccccn1)c1ccc(Cl)c(S(=O)(=O)N2CCOCC2)c1 as the molecule, how does the “lipid storage change, negative = inhibition” value read?
**A.** -1.8% (inactive)

**Q.** And the cell number change?
**A.** 13.7%

**Q.** What does the source list for Cc1cccc(N(C)S(=O)(=O)c2cc3c(cc2C)n(C)c(=O)c(=O)n3C)c1?
**A.** Potency: 13 µM (active); cell number change: -12.7%

**Q.** For COc1ccc(OC)c(NC(=O)C2CCCCC2C(=O)O)c1 (configuration not stated), which “lipid storage change, negative = inhibition” value is on record?
**A.** 4.14% (inactive)

**Q.** And the cell number change?
**A.** 2.85%

**Q.** What does the source list for COc1ccc(CCN(C)C(=O)C(CCSC)NC(=O)c2ccco2)cc1OC (configuration not stated)?
**A.** Potency: 2.31 µM (active); cell number change: -10.8%

**Q.** What does the source list for CCCCC[C@H]1CN(C2CCCCC2)C(=O)[C@@H]1CC(=O)NCc1ccccc1?
**A.** Potency: 16.4 µM (active); cell number change: -8.08%

**Q.** What does the source list for O=S(=O)(NC1=NCCC1)c1ccc(F)cc1?
**A.** Potency: 20.6 µM (active); cell number change: 8.19%

**Q.** With CN1CCCC(OC(=O)c2cccc(S(=O)(=O)N3CCCCCC3)c2)C1 (configuration not stated) as the molecule, how does the “lipid storage change, negative = inhibition” value read?
**A.** -6.87% (inactive)

**Q.** What about the cell number change of the same molecule?
**A.** 5.11%

**Q.** For CCCCOC(=O)Nc1nnc(COc2ccccc2)s1, which “lipid storage change, negative = inhibition” value is on record?
**A.** 8.5% (inactive)

**Q.** And the cell number change?
**A.** -19.4%

**Q.** Which “lipid storage change, negative = inhibition” value does the source give for O=c1nc(-c2ccccc2)cc(C(F)(F)F)[nH]1 here?
**A.** -9.25% (inactive)

**Q.** And the cell number change?
**A.** -9.42%

**Q.** For CN(C)CCCN(C(=O)COc1ccccc1)c1nc2ccc(F)cc2s1, which “lipid storage change, negative = inhibition” value is on record?
**A.** -6.61% (inactive)

**Q.** And the cell number change?
**A.** -15.9%

**Q.** With CCCCn1c(N)c(N(CCOC)C(=O)C2CCN(S(=O)(=O)c3ccc(C)cc3C)CC2)c(=O)[nH]c1=O as the molecule, how does the lipid storage change, negative = inhibition read?
**A.** 17.2% [at 0.0737 µM] (inactive)

**Q.** For N#C/C(=C\c1c(N2CCC(C(N)=O)CC2)nc2ccccn2c1=O)C(=O)NC1CCCCC1, which Potency is on record?
**A.** 0.164 µM (active)

**Q.** What about the cell number change of the same molecule?
**A.** -18.3%

**Q.** For O=C(NCCc1ccccc1)C1CCN(C(=O)Nc2ccccc2)CC1, which “lipid storage change, negative = inhibition” value is on record?
**A.** 16.6% (inactive)

**Q.** And the cell number change?
**A.** -33.1%

**Q.** For CCOc1ccc(CN2CCC(=O)NC2=O)cc1, which “lipid storage change, negative = inhibition” value is on record?
**A.** -8.2% (inactive)

**Q.** What about the cell number change of the same molecule?
**A.** -4.82%

**Q.** With CCS(=O)(=O)c1nc(S(=O)(=O)c2ccc(C)cc2)c(NCCN2CCOCC2)s1 as the molecule, how does the “outcome” value read?
**A.** inactive
